Most compounds without a hit are left out; they make up all but 3.6% or so of the library.
Pf apPOL block: Pf-apPOL DNA polymerase inhibition | 0.25% of 210,000 active | inhibition, % at 10 µM | Recombinant Pf-apPOL, molecular beacon fluorescence, 1.5 h
mHTT CaM bind: inhibitors of human mutant huntingtin-calmodulin interaction | P42858 | AlphaScreen His-mHTT/GST-CaM binding, luminescence | inhibition, % at 15 µM | 3.6% of 190,000 active;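 further: 0% = both proteins with DMSO and 100% = one protein alone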
* marks the source's active call; other numbers are inactive results; ! = a repeat was not active. No stated cut-off is given here; in the data, active means inhibition above about 50%; inactive means the rest.

O=C(Cn1ccc2ccc(N3CCCCC3)nc21)NC1CCCC1 was read as Pf apPOL block 1.5 and mHTT CaM bind 3.9.
`Cc1cc(C(=O)NCC2(c3ccccc3)CCOCC2)oc1C` gave Pf apPOL block 3.9 and mHTT CaM bind -1.0.
COC(=O)C1=C(N)Oc2c(oc(CO)cc2=O)C1c1ccc(Cl)c(Cl)c1 (stereo not drawn) was read as Pf apPOL block -7.8 and mHTT CaM bind 69.8*.
COc1ccc(C)cc1NC(=O)C1CC(=O)N(CCc2c[nH]c3ccc(Cl)cc23)C1 (stereo not drawn) was read as Pf apPOL block -2.0 and mHTT CaM bind 14.2.
`COC(=O)CN1C(=O)C(=Cc2ccc(O)c(OC)c2)SC1=S` gave Pf apPOL block -17.7 and mHTT CaM bind 57.6*.
Screening CC(=O)c1ccc(NC(=O)CN2CCN(Cc3nc(C(C)(C)C)cs3)CC2)cc1 returned Pf apPOL block -1.7 and mHTT CaM bind 7.7.
For CCC[C@H]1[C@@H](NC(=O)c2ccc(Cl)c(C(F)(F)F)c2)CC[C@@]23CCCN2C(=O)CCC[C@@H]13 the results were Pf apPOL block 3.1 and mHTT CaM bind 95.9*.
Cn1nc(COCc2ccccc2)c2c1CCN(S(=O)(=O)c1ccc3c(c1)CCC3)C2 was read as Pf apPOL block -1.7 and mHTT CaM bind 56.5*.
Screening Cc1ccc(C2CC(c3ccc(F)c(Br)c3)n3nnnc3N2)cc1 (stereo not drawn) returned Pf apPOL block -5.8 and mHTT CaM bind 61.0*.
For Cc1cccc(CC2SC(=Nc3ccccn3)NC2=O)c1 (stereo not drawn) the results were Pf apPOL block 1.5 and mHTT CaM bind -1.0.
C#CCSc1nccc(-c2sc3ccc(Cl)cc3c2C)n1 was read as Pf apPOL block -12.9.
For CC1=CC(C)(C)Nc2cc(C(C)(C)C)c(O)cc21 the results were Pf apPOL block -4.4 and mHTT CaM bind 94.8*.
`O=C(Nc1cc(Cl)cc(Cl)c1)c1cc(S(=O)(=O)NCCc2ccccc2)ccc1F` gave Pf apPOL block -7.9 and mHTT CaM bind 49.0.
`CCOc1ccccc1/C=C1/N=C(c2ccccc2OC)OC1=O` gave Pf apPOL block 0.0 and mHTT CaM bind 2.0.
Screening COC1CCCc2oc(-c3ccsc3)c(C#CCO)c21 (stereo not drawn) returned Pf apPOL block 8.4 and mHTT CaM bind 52.2*.
`Cc1cc(C)c(C(=O)N2CCC(CC(=O)NCCCN3CCCCCC3)CC2)[nH]1` gave Pf apPOL block -1.9 and mHTT CaM bind 13.4.
`CCN(CC)c1ccc(C2C(C(=O)Nc3ccccn3)=C(C)NC3=C2C(=O)CCC3)cc1` (stereo not drawn) gave Pf apPOL block -2.4 and mHTT CaM bind 15.0.
`Cc1cccc(C(=O)N2CCN(c3nc(CN4CCCCC4)cs3)CC2)c1` gave Pf apPOL block -1.6 and mHTT CaM bind 3.5.
`CCOC(=O)c1ccccc1NC(=O)N1CCC2(CC1)Nc1cc(F)ccc1-n1cccc12` gave Pf apPOL block -2.9 and mHTT CaM bind 50.2*.
Screening CC1=Nc2ccc(-c3ccccc3)cc2C1(C)C returned mHTT CaM bind -5.8.
For COc1ccccc1NS(=O)(=O)c1cc(C(=O)Nc2ccccc2)ccc1C the results were Pf apPOL block 5.7 and mHTT CaM bind 14.5.
For Cc1nn(Cc2nnc(-c3cc(C(F)(F)F)cc(C(F)(F)F)c3)o2)c(C)c1Br the results were Pf apPOL block -3.6.
Screening CC1=NN(c2cc(Cl)cc(Cl)c2)C(=O)/C1=C/c1cccn1-c1ccc(S(N)(=O)=O)cc1 returned Pf apPOL block -4.5 and mHTT CaM bind 52.0*.
OCCOCCNc1ncnc2c1c(-c1ccccc1)cn2-c1cccc(Cl)c1 was read as Pf apPOL block -13.0 and mHTT CaM bind 54.0*.
Screening CCCn1cc(CNC(=O)c2nc(C)n(C3CCN(C(C)=O)CC3)c2C)c(C)n1 returned Pf apPOL block -3.0 and mHTT CaM bind -1.6.
Screening CC(C)C(=O)Nc1ccc(C2(C(=O)N3CCN(c4ccccc4)CC3)CCCCC2)cc1 returned Pf apPOL block 7.3 and mHTT CaM bind 50.8*.
O=C1C2C3C=CC(O3)C2C(=O)N1c1cc(C(F)(F)F)ccc1Cl (stereo not drawn) was read as Pf apPOL block -3.4 and mHTT CaM bind -4.0.
`COCCCN1C(=O)C(=O)C(=C(O)c2ccc(OC)c(C)c2)C1c1ccc(OC)c(OC)c1` (stereo not drawn) gave Pf apPOL block 6.5 and mHTT CaM bind 14.6.
Screening O=C(Nc1cccc(C(F)(F)F)c1)c1ccc(OC2CSC2)cc1 returned Pf apPOL block -1.4 and mHTT CaM bind -28.0.
`COc1cccc(N2C(=O)NC3CC2(C)Oc2ccc(Br)cc23)c1` (stereo not drawn) gave Pf apPOL block 7.5 and mHTT CaM bind 40.0.
COc1cccc(NC(=O)N2CCCc3ccccc32)c1 was read as Pf apPOL block -10.8.
COC(=O)Nc1nc(CC(=O)NCc2ccccc2Cl)cs1 was read as Pf apPOL block -6.0 and mHTT CaM bind -0.8.
COc1cccc(CC(=O)N2CCC3(CC2)Nc2cc(OC)ccc2-n2cccc23)c1 was read as Pf apPOL block -5.7 and mHTT CaM bind 91.7*.
COc1ccc(OCCNC(=O)c2ccco2)cc1 was read as Pf apPOL block -1.9.
`COc1cc(OC)cc(C(=O)Nc2ccc3oc(-c4ccccc4F)nc3c2)c1` gave Pf apPOL block 0.1 and mHTT CaM bind 2.0.
For Cc1ccc(C(NC(=O)c2ccccc2)c2ccc3cccnc3c2O)cc1 (stereo not drawn) the results were Pf apPOL block -3.2 and mHTT CaM bind 100.0*.
Cc1ccccc1OCCn1cc(C=C2C(=O)NC(=O)NC2=O)c2ccccc21 was read as Pf apPOL block -60.1 and mHTT CaM bind 51.0*.
Screening Cc1cc(N=Cc2ccccc2O)no1 returned Pf apPOL block -5.1.
For Cc1ccc(N2C(=O)C3N=NN(CC(=O)Nc4cccc(Cl)c4)C3C2=O)cc1 (stereo not drawn) the results were Pf apPOL block -5.3 and mHTT CaM bind 11.0.
Oc1cccc(CNc2ccc3[nH]ncc3c2)c1 was read as Pf apPOL block -4.6 and mHTT CaM bind 76.9*.
O=C(Nc1ccc(-c2ccc(=O)[nH]n2)cc1)c1ccc(-n2cccn2)nn1 was read as Pf apPOL block 2.0 and mHTT CaM bind -14.5.
`COc1ccc(C2N(C(=O)CN3CCOCC3)CCN2S(=O)(=O)c2ccc(C)cc2)cc1` (stereo not drawn) gave Pf apPOL block -6.2 and mHTT CaM bind 2.0.
For c1ccc(N/N=C2/C/C(=N\Nc3ccccc3)c3ccccc32)cc1 the results were mHTT CaM bind 91.0*.
Screening CCN(CCN(C)C)Cc1ccccc1C returned Pf apPOL block -0.1 and mHTT CaM bind 0.7.
CC(C)CC(C(=O)NC1CCCCC1C)N1C(=O)c2ccccc2C1=O (stereo not drawn) was read as Pf apPOL block -9.6 and mHTT CaM bind -3.0.
Screening CC1CCN(C(=O)c2ccc3c(c2)CC(=O)N3Cc2ccc(F)cc2)CC1 returned Pf apPOL block -6.4 and mHTT CaM bind 14.7.
`CCc1ccc(S(=O)(=O)Nc2ccccc2OC)cc1` gave Pf apPOL block 1.7 and mHTT CaM bind -25.4.
COc1ccccc1CNc1ccccc1 was read as Pf apPOL block -10.0 and mHTT CaM bind 2.7.
N#CC1=C(N)OC2=C(C(=O)CC(c3ccccc3)C2)C1C1CCCCC1 (stereo not drawn) was read as Pf apPOL block 50.6*! and mHTT CaM bind 59.6*!.

Bioassay records (PubChem)
